# From PubChem
# An excerpt weighted towards active compounds, which were near 3.5% of everything screened.
# TEAD-YAP block – TEAD-YAP interaction inhibition, primary screen, TEAD-YAP interaction inhibitor project, luminescence, HEK-TIYL cells. TEAD-Gal4/YAP UAS-luciferase luminescence. inhibition, % at 9.12 µM. 640,000 compounds, 1.4% hits; in the data active = inhibition above about 32%;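 also: 0% = median of test compound wells and 100% = reference inhibitor wells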
# FBW7 act – FBW7 E3 ligase activators, primary screen, biochemical, AlphaScreen, human; F-box/WD repeat-containing protein 7 (Homo sapiens), Q969H0; 650,000 compounds, 0.13% hits; normalized activity (activation), % at 26.1 µM; AlphaScreen FBW7–phospho-cyclin E peptide binding, activator screen; in the data active = normalized activity above about 1.9%;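 also: purified mutant Fbw7 with reduced substrate affinity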
# MITF inh – MITF inhibitors, primary screen, biochemical, AlphaScreen, human | AlphaScreen MITF homodimerization, bead proximity signal | 650,000 compounds, 0.91% hits | Microphthalmia-associated transcription factor (Homo sapiens), O75030 | inhibition, % at 2.6 µM; in the data active = inhibition above about 50%;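 also: 0% = vehicle wells with protein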
# GPR151 activ – activators of human GPR151, primary screen, cell-based, PathHunter beta-arrestin, luminescence | G-protein coupled receptor 151 (Homo sapiens), Q8TDV0 | PathHunter beta-arrestin GPR151 cells | activation, % at 11.2 µM | 650,000 compounds, 1% hits | AID 1508602, 2020; in the data active = activation above about 4.9%;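 also: 0% = median of compound wells and 100% = cells with positive control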
# Target sequence (Q8TDV0 whole entry, looked up): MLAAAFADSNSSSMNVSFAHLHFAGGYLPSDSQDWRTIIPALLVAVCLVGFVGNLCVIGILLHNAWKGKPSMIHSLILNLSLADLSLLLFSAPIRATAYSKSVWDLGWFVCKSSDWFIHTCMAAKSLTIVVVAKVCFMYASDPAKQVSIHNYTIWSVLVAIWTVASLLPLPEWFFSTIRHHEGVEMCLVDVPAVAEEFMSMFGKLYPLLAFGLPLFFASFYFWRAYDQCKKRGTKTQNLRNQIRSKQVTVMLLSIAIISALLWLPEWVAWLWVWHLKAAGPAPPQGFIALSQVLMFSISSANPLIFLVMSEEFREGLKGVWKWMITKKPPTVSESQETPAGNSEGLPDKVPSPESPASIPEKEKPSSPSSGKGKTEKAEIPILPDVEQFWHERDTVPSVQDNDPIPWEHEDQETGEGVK
# Numbers without * were called inactive; . = no result shown.
SMILES,TEAD-YAP block,FBW7 act,MITF inh,GPR151 activ
Cc1ncn(-c2ccc(Nc3ncc4cccc(-c5cnn(C(C)C)c5)c4n3)cc2)n1,52*,0,13,0
O=C1C(c2ccnc3ccccc23)=C(O)c2ccccc21,53*,0,-12,-2
COc1ccc(-c2nc3ncnc(Nc4cc(OC)c(OC)c(OC)c4)c3[nH]2)cn1,46*,1,19,-1
O=S(=O)(O)c1cc(O)c2cc(Nc3ccccc3)ccc2c1,12,0,44,1
O=[N+]([O-])c1ccc(CN2CCN(c3cccc(Cl)c3)CC2)o1,5,0,21,1
COc1ccc(Nc2nc(-c3cc(OC)c(OC)c(OC)c3)nc3ccccc23)cc1OC,27,0,-3,1
CCN1C(=O)[C@H]2[C@H]3[C@H](O)[C@H](O)C/C(=N\O[C@@H](C)c4cn([C@H](CO)Cc5ccccc5)nn4)[C@@H]3CC[C@H]2C1=O,.,0,-14,-2
CN(c1ccc(F)cc1)S(=O)(=O)c1ccc2[nH]cc(C(=O)N3CCCCC3)c(=O)c2c1,-2,0,-9,2
Cc1cccc(C(=O)N2CCCC(C(=O)Nc3cccc(-c4ccc(F)cc4)c3)C2)n1 (configuration not stated),16,0,-12,0
O=S(=O)(c1cnc[nH]1)N1CCN(c2cccc(Cl)c2)CC1,1,0,3,0
CSc1nnc(NC(=O)c2ccccc2C)s1,41*,0,3,-9
c1cc(Nc2cc(C3CC3)[nH]n2)cc(Nc2ccc(N3CCOCC3)cc2)n1,85*,-1,14,1
O=C(NCCC12CC3CC(CC(C3)C1)C2)c1cc([N+](=O)[O-])ccc1Cl,46*,0,8,-1
Cc1cc(C)nc(NS(=O)(=O)c2ccc(NC(=O)Cc3ccc(F)cc3)cc2)n1,-2,0,5,0
O=C(Oc1ccc([N+](=O)[O-])c2cccnc12)c1ccccc1,57*,-1,82*,0
Cc1[nH]c(-c2ccc(F)cc2)cc1C(=O)N1CCCC1,-6,0,2,5
CCCOc1ccc(/C=C2/C(=O)ON=C2C)cc1OC,-4,0,35,0
Cc1cc(C)c2c(N)c(C(=O)Nc3ccccn3)sc2n1,95*,0,-2,-5
COc1ccc(C2CC(=O)C3=C(C2)NC(C)=C(C(=O)OC(C)C)C3c2cccc(Cl)c2)cc1OC (configuration not stated),46*,1,5,0
Cc1sc2ncnc(NCCc3ccc4c(c3)OCCO4)c2c1C,57*,1,17,1
O=C(O)c1cc(N2C(=O)C3CC=CCC3C2=O)ccc1N1CCOCC1 (configuration not stated),11,2.0*,7,0
COC(=O)COc1ccc(S(=O)(=O)Nc2ccc(C(N)=O)cc2)cc1C,3,0,-8,-1
CCOC(=O)c1ccc(NC(=O)c2ccc(Br)cc2F)cc1,-26,0,0,1
O=C(/C=C\Nc1ccc2c(c1)OCO2)c1ccc2ccccc2c1,-7,1,8,-1
COc1cccc(C(=O)Nc2nnc(SC)s2)c1,43*,0,-3,-10
SMILES,TEAD-YAP block,FBW7 act,MITF inh,GPR151 activ
N#CC1=C(N)Oc2cc(N)ccc2C1c1cccc([N+](=O)[O-])c1 (configuration not stated),40*,0,-2,1
COc1cc(C(=O)N2c3ccccc3NC3=C(C(=O)CC(C)(C)C3)C2c2cccc(Br)c2)cc(OC)c1OC (configuration not stated),-14,0,1,-1
O=C(Nc1ccc(-c2nc3ccccc3c(=O)o2)cc1)C1CC1,48*,0,-5,-6
COc1ccccc1NS(=O)(=O)c1cccc(S(=O)(=O)Nc2ccccc2OC)c1,9,0,7,-1
O=C(NC1CC1)c1ccc(-c2nc(NCCc3ccc(O)cc3)c3ncn(-c4ccccc4)c3n2)cc1,56*,0,-3,-1
CCOc1ccccc1Nc1c(-c2ccccc2)c(=O)c1=O,-8,0,-1,-1
c1ccc(OCCNc2nc(Nc3ccccn3)nc3c2ncn3-c2ccsc2)cc1,11,0,3,0
